# DT40 TDP1 CPT: growth inhibition of DT40 Tdp1-/-;hTDP1 cells with camptothecin (screen for TDP1 inhibitors); chicken DT40 Tdp1-/-;hTDP1 cells + 20 nM CPT, ATP luminescence, 48 h; Potency, µM (titrated, usually from 46.2 µM), actives largely listed as inhibitors; 420,000 compounds, 12% hits; AID 686979; note: nearly all actives have a fitted effect of over 55% in size
#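 Cell growth measured by CellTiter-Glo luminescence after a minimum 48 h, 37 C compound exposure with 20 nM CPT in Tdp1-knockout DT40 cells stably expressing hTDP1, seeded 400/well; qHTS titration format.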
# ClpP mod: qHTS Assay for Activators of ClpP; ATP-dependent Clp protease proteolytic subunit (Bacillus subtilis (strain 168)), P80244; purified B. subtilis ClpP, FRET peptide cleavage, 20 min; Potency, µM (top dose mostly 57.5 µM); 340,000 compounds, 1.9% hits; AID 651965, 2013; active = well fitted falling curve with a large enough effect; inconclusive = small, poorly fitted or top-dose-only effect; inactive = no such curve, though single readings can be large or run the other way; note: the source files actives as falling curves though it sought activators and does not explain the sign; nearly all actives have a fitted effect of over 65% in size
# Target sequence (P80244 whole entry, looked up): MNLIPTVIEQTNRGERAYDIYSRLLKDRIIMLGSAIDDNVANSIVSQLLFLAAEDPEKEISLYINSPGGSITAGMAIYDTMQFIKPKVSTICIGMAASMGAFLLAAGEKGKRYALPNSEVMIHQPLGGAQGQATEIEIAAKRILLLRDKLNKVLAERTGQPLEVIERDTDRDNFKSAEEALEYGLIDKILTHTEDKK
#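 ClpP 10 microg/mL final, pH 8 Tris/KCl buffer with BSA, glycerol, Tween-20; compound pinned in; FRET-FV substrate; RT 20 min; Ex320/Em430; ΔFRET vs ADEP 5.8 microM, DMSO, no enzyme.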
# DRD3 agonist: activates the human D3 dopamine receptor; P35462; D3R DiscoveRx beta-arrestin cells, luminescence, 90 min; max activation, %; 410,000 compounds, 0.58% hits; in the data active = max activation above about 30%
#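 Agonist-mode cell screen: cells plated at 1500/well and incubated overnight at 37 °C, then exposed to library compounds for 90 min at 37 °C. Detection reagent was added for 30–60 min at room temperature, and luminescence was read.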
# DRD3 antagonist: blocks the human D3 dopamine receptor | P35462 | 360,000 compounds, 2.5% hits | D3R cells, DiscoveRx beta-arrestin luminescence, antagonist mode; stronger effect = lower value | max response, negative = inhibition, %; in the data active = max response below about -50%; inconclusive = no clear call, values can overlap the other calls
#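 Cells expressing the human receptor were seeded at 1500 cells/well, incubated overnight at 37 degrees C in 5% CO2, then exposed to library compounds with dopamine controls for 90 minutes at 37 degrees C before luminescent detection.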
# TDP1 cell noCPT: qHTS for Inhibitors of human tyrosyl-DNA phosphodiesterase 1 (TDP1): qHTS in cells in absence of CPT; 420,000 compounds, 15% hits; Potency, µM (titrated, usually from 46.2 µM), actives largely listed as inhibitors; DT40 Tdp1-/- hTDP1 cells, no CPT, ATP luminescence, 48 h; AID 686978, 2013; note: nearly all actives have a fitted effect of over 55% in size
#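 Chicken DT40 Tdp1-/- cells complemented with human TDP1, screened without camptothecin (DMSO vehicle only), 400 cells/well. Compounds pin-transferred, cells incubated at 37 °C for at least 48 hr. Growth read as ATP-dependent luminescence (CellTiter-Glo, 30 min at RT).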
# IL1B secr inh: inflammasome signaling inhibition, IL-1 beta readout. 360,000 compounds, 4.7% hits. THP-1 LPS/ATP IL-1B secretion, AlphaLISA, 16 h; stronger effect = lower value. activity change, % at 57.5 µM; in the data active = activity change below about -50%; inconclusive = mostly about -30% to -49%
#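 Secreted IL-1B measured by AlphaLISA bead assay after 16 h compound exposure of THP-1 cells; compounds (final up to 57.5 uM) added 1 h before LPS (250 ng/mL) and ATP (1.25 mM) stimulation; lower signal means less secretion.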
# A number is an active result; n = inactive; u = inconclusive; x = no result given; ! = not active in a repeat. This is a sample that favours compounds with a hit; in the whole collection about 21% have one here. Unless noted, calls come from the whole dose curve; as a rule, active = well fitted inhibition curve with a large enough effect; inconclusive = small, poorly fitted or top-dose-only effect; inactive = flat fitted curve, though single readings scatter.
SMILES,DT40 TDP1 CPT,ClpP mod,DRD3 agonist,DRD3 antagonist,TDP1 cell noCPT,IL1B secr inh
COc1cccc(NC(=O)CSc2nc3ccccc3c3nc4ccccc4n23)c1,12µM,n,n,n,16µM,n
OC(Cc1ccccc1)c1ncc(-c2ccc3ccccc3c2)[nH]1 (stereo not drawn),u,n,n,n,23µM,n
O=C(NCCc1csc(-c2cccnc2)n1)c1cccs1,u,n,n,n,21µM,n
CCOC1=C2[C@@H](CN(S(=O)(=O)c3ccc(C)cc3)[C@H]2c2ccccc2Cl)[C@H]2C(=O)N(Cc3ccccc3)C(=O)[C@H]2C1,18µM,n,n,n,15µM,n
O=C(O)CC1(CC(=O)Nc2ccc3c(c2)OCCCO3)CCCCC1,n,x,n,n,n,n
CCc1ccccc1NC(=O)CN1C(=O)COc2ccc(S(=O)(=O)N3CCCCCC3)cc21,n,n,n,x,u,x
Cc1ccc(NC(=O)CN2CCN(c3ccccn3)CC2)cc1S(=O)(=O)N(C)C,u,n,62,n,n,n
FC(F)(F)c1ccccc1-c1cncnc1NCCN1CCOCC1,1µM,x,x,x,1.5µM,x
COc1ccc2[nH]c(C(=O)N/N=C/c3ccccc3OC)cc2c1,7.3µM,n,n,n,9.2µM,n
CN1CCN(c2ccc3c(c2)C2CC3CCN2C(=O)OCc2ccccc2)CC1 (stereo not drawn),u,n,n,u,u,n
CC(C)c1nnc(NC(=O)CC(C)c2ccccc2)s1 (stereo not drawn),n,n,n,n,n,n
O=C(Nc1ccccc1N1CCOCC1)c1cc(-c2ccncc2)nc2ccccc12,11.6µM,x,n,n,11.6µM,n
COc1ccc(/C=N/NC(=O)c2nc(-c3ccccc3)n(-c3ccccc3)n2)cc1OC,u,n,n,n,u,n
CC(C)C[C@@H](CN1CCC[C@@H]1CN1C(=O)C(=O)NC[C@@H]1Cc1ccccc1)N1C[C@H](Cc2ccc(O)cc2)N(CC2CCCCC2)C(=O)C1=O,u,n,n,n,u,-75
Cc1ccccc1Cn1ccn(-c2ccc(F)c(F)c2)c(=O)c1=O,n,n,69,x,n,x
CCOC(=O)CSC1=C(C#N)C(c2ccc(C)s2)CC(=O)N1 (stereo not drawn),5.2µM,n,n,n,3.3µM,n
Cc1ccc(NC(=O)c2c(Nc3ccccc3C)sc(C(=O)c3ccccc3)c2N)cc1,u,n,n,x,5.8µM,x
CCN(CC)S(=O)(=O)c1cc(NC(=O)C(C)N2CCN(c3ccccn3)CC2)ccc1C (stereo not drawn),18µM,x,n,n,15µM,n
CCc1ccc2c(c1)C(=O)C(=O)N2CC(=O)Nc1ccc(NC(=O)c2ccccn2)cc1,u,x,n,n,u,n
NCCCCCc1nnc(SC/C=C/c2ccccc2)o1,18µM,n,n,n,23µM,n
CCCSc1nnc(NC(=O)Nc2ccccc2OC)s1,u,n,n,n,u,n
Cc1c2cnn(CC(=O)N3CCN(c4ccc(F)cc4)CC3)c(=O)c2c(C)n1Cc1ccccc1F,21µM,n,n,x,18µM,x
CN(C)c1oc(-c2ccccc2)nc1C#N,n,u,n,u,n,n
Cc1ccc(NC(=O)c2ccc(NC(=O)N3CCSc4ncccc43)cc2)c(C)c1,u,u,n,x,u,x
Cc1ccc(-c2onc3ccc(Cl)cc23)cc1,n,n,n,n,u,n
COCCCNC(=O)c1cc2c(=O)n3cccc(C)c3nc2s1,u,n,32!,n,u,n
CC[C@@H](C)[C@@H]1CN([C@@H](CN2CCC[C@H]2CN2C(N)=NC[C@H]2CC(C)C)C(C)C)C(=N)N1CCCC1CCCC1,u,n,n,n,u,u
CCOc1ccccc1CNC(=O)C1CCN(S(=O)(=O)N2CCC(C)CC2)CC1,u,n,n,n,u,n

# Screening results deposited in PubChem by National Center for Advancing Translational Sciences (NCATS).
